Here are results for 40 molecules from PubChem BioAssay (NCATS).

Results filed as inconclusive are left out. Values without a mark were called inactive. Active and inactive are the calls of the source. The call rests on the fitted dose curve; in most records, active means well fitted inhibition curve with a large enough effect; inconclusive means small, poorly fitted or top-dose-only effect; inactive means flat fitted curve, though single readings scatter.
Potency means the concentration at half of the fitted maximal effect.

Sequence of Luciferin 4-monooxygenase (Photinus pyralis) (P08659 whole entry, looked up): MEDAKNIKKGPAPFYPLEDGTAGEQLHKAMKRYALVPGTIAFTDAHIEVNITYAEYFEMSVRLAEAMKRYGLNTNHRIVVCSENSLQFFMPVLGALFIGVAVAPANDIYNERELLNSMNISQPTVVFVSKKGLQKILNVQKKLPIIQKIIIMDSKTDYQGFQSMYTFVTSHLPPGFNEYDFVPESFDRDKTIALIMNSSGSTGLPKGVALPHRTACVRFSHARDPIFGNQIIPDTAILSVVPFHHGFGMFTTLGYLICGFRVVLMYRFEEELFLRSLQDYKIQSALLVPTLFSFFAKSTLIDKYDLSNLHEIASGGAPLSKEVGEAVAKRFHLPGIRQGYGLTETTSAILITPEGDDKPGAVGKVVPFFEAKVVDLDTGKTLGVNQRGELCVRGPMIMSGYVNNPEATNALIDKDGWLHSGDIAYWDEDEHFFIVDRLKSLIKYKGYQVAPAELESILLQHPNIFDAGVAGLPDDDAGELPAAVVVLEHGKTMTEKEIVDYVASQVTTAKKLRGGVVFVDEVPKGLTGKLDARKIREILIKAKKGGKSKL

This experiment has as its target Luciferin 4-monooxygenase (Photinus pyralis) (UniProt P08659). As to the kind of experiment: Biochemical firefly luciferase enzyme assay for NPC (AID 624030). Further: nearly all actives have a fitted effect of over 70% in size.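 On activity change, negative = inhibition: 0% = DMSO and -100% = full luciferase inhibition by PTC124 control.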 The conditions noted are these: purified P. pyralis luciferase, luminescence, 5 min; series mostly up to 58.6 µM; activity change, negative = inhibition: at the top concentration. From the text:
Charcot-Marie-Tooth-Association [CMTA] National Center for Advancing Translational Sciences [NCATS] Charcot-Marie-Tooth (CMT) disease was first characterized by Jean-Martin Charcot and Pierre Marie in France and, independently, by Howard Henry Tooth in England in 1886. CMT is one of the most common inherited neurological diseases, affecting approximately 1 in 2,500 Americans. […] The most prevalent type of CMT is known as CMT1A and caused by a duplication of the PMP22 gene which leads to over-expression of this protein. PMP22 is a glycosylated intrinsic membrane protein accounting for 2-5% of the myelin protein content, and its over-expression results in demyelination and subsequently axonal loss. A pair of cellular transcription-based assays was developed in the S16 rat Schwann cell lines (Hai, M., et al., 2002) stably transfected with orthogonal reporters - firefly luciferase (Fluc) and beta-lactamase (beta-Lac) - whose expression is driven by an intronic regulatory element of the PMP22 gene (Jones, E.A., et al., 2011) to recapitulate endogenous expression of PMP22. A comprehensive library of approved drugs, the NCGC Pharmaceutical Collection (Huang, R., et al., 2011), was screened in the cross-validating platform of the orthogonal reporter assays to identify drug modulators inhibitory towards PMP22 expression. A set of counter-screens was devised to address non-specific activity of the library. An ATP-dependent CellTiter-Glo assay (developed by Promega Corp) was utilized to control cell viability. In addition, biochemical Fluc enzyme assay was performed to assess direct inhibition of the Fluc enzymatic activity. References Hai, M., Muja, N., DeVries, G.H., Quarles, R.H. and Patel, P.I. Comparative analysis of Schwann cell lines as model systems for myelin gene transcription studies. J Neurosci Res, 2002. 69(4): pp 497-508 Huang, R., Southall, N., Wang, Y., Yasgar A., Shinn P., Jadhav, A. , Nguyen, D.-T. and Austin, C.P., The NCGC pharmaceutical collection: a comprehensive resource of clinically approved drugs enabling repurposing and chemical genomics. Sci Transl Med, 2011. 3(80): p. 80ps16.
Compounds were transferred to the plates in 23nl, and one microliter/well luciferase enzyme-buffer solution (10 nM P. pyralis luciferase and 50 mM Tris Acetate final concentrations) was dispensed yielding a final reaction volume of […]. Luciferase luminescence was measured by a ViewLux plate reader within 5 minutes of enzyme-buffer addition. The % activity was determined by normalizing to the average readings of PTC124 (a positive control) relative to DMSO (0% Activity). The concentration-effect curves were then classified based on curve quality (r2), response magnitude and degree of measured activity.
With `C[N+](C)(C)CCO`, the Potency entry was “inactive”.
For the molecule `Nc1c(NC/C=C\COc2cc(CN3CCCCC3)ccn2)c(=O)c1=O`, the “activity change, negative = inhibition” value was -0.462%.
Still for that read-out and setting: the result for `CCNC(=O)NCCCOc1cccc(CN2CCCCC2)c1` reads -0.531%.
Still for that read-out and setting: to `O=C(CCCCC(=O)Nc1c(I)cc(I)c(C(=O)O)c1I)Nc1c(I)cc(I)c(C(=O)O)c1I` belongs -12.9%.
Same read-out and setting: the result for `CC(C)(C)C(=O)OCOC(=O)C1N2C(=O)CC2S(=O)(=O)C1(C)C` (stereo not given) reads -2.43%; that for `O=[N+]([O-])c1ccc(O)c2ncccc12`, -23.5%; that for `CCN1CCN(c2cc(-c3ccc(F)cc3)c3c(n2)CCCCCC3)CC1`, -0.548%.
On to `COC(=O)c1c(Cl)c(Cl)c(C(=O)OC)c(Cl)c1Cl`, for which the “activity change, negative = inhibition” value is -1.04% [at 123 µM].
On the same count and under the same terms, to `O=C(NN1CCCC1)NS(=O)(=O)c1ccc(Cl)cc1` belongs -5.73%.
Turning to `CC(C)=CCC/C(C)=C/CC/C(C)=C/CCC(=O)OC/C=C(\C)CCC=C(C)C`, the “activity change, negative = inhibition” value is -1.58%.
On the same count and under the same terms, to `O=C1CC[C@H](C(=O)N2CCCCC2)N1` belongs 0.344%; to `CC(=O)Nc1ccn(C2COC(COC(=O)c3ccccc3)O2)c(=O)n1` (stereo not given), -2.59%; to `COc1ccccc1OCC1CNC(=O)O1` (stereo not given), 0.773%.
On the same count and under the same terms, to `CN1C(=O)c2ccccc2C1=O` belongs -4.01% [at 123 µM].
The same measure, in the same setting: to `Cc1nc([N+](=O)[O-])cn1-c1ccc([N+](=O)[O-])cc1` belongs -0.814%; to `CC1CN(c2cc3c(cc2F)c(=O)c(C(=O)O)cn3-c2ccc(F)cc2F)CCN1` (stereo not given), -1.13%.
As to `CCCCCCCCCCCC[N+](C)(C)Cc1ccccc1`, the “activity change, negative = inhibition” value was 14.6%.
Take `O=C(CCC1CCN(Cc2ccccc2)CC1)c1ccc2c(c1)NCCCC2`: the “activity change, negative = inhibition” value is 1.25%.
The same measure, in the same setting: the result for `CC[N+]1(CC)CCC(=C(c2ccccc2)c2ccccc2)C1C` (stereo not given) reads -0.771%; that for `CC(CCc1ccc2c(c1)OCO2)NN` (stereo not given), -12.2%.
For `O=C1OC2(c3ccccc31)c1cc(I)c(O)c(I)c1Oc1c2cc(I)c(O)c1I`, the Potency was 14.4 µM (active).
As to `CCOC(=O)c1ccc(OCCN2C[C@H](O)[C@@H](O)[C@H](O)[C@H]2CO)cc1`, the “activity change, negative = inhibition” value was -5.74%.
The same measure, in the same setting: to `C[C@]12CCC(=O)C=C1CC[C@@H]1[C@@H]2[C@@H](O)C[C@@]2(C)[C@H]1CC[C@]2(O)C(=O)COC(=O)CCC(=O)O` belongs -3.81%; to `O=C(O)CNC(=O)CNC(=O)CNC(=O)CSC(=O)c1ccccc1`, -0.007%; to `O=C(O)Cc1ccc(OCCNC[C@H](O)c2ccccc2)cc1`, 1.32%.
Same read-out and setting: the result for `CCCN(CCC)C(=O)C(CCC(=O)OCCCN1CCN(CCOC(=O)Cc2c(C)n(C(=O)c3ccc(Cl)cc3)c3ccc(OC)cc23)CC1)NC(=O)c1ccccc1` (stereo not given) reads -3.46%.
Take `O=C1NCCN1CCN1CCC(c2cn(-c3ccc(F)cc3)c3ccc(Cl)cc23)CC1`: the Potency entry is “inactive”.
`CC(=O)Nc1c(I)c(NC(C)=O)c(I)c(C(=O)O)c1I`: the “activity change, negative = inhibition” value was -0.419%.
Still for that read-out and setting: to `Cc1cc(C(C)(C)C)c(O)c(C(C)(C)C)c1` belongs -2.78%; to `CC(=O)OCC(=O)[C@@]1(O)[C@H](OC(C)=O)C[C@H]2[C@@H]3CCC4=CC(=O)C=C[C@]4(C)[C@@]3(F)[C@@H](O)C[C@@]21C`, -1.88%.
Still for that read-out and setting: to `CC(=O)Nc1ccc(S(=O)(=O)Nc2cc(C)on2)cc1` belongs 0.335%; to `Cc1cccc(N(C)C(=S)Oc2ccc3c(c2)CCC3)c1`, -11.6%; to `O=C(c1ccccc1)c1ccccc1`, -2.66%.
On the same count and under the same terms, to `Cc1cc(O)c2c(O)c3c(O)cccc3cc2c1` belongs -4.65%; to `O=C1NC2CCCCN2C12CCN(CCCN1c3ccccc3CCc3ccc(Cl)cc31)CC2` (stereo not given), 4.42%.
`CC(=O)N(CC(O)CO)c1c(I)c(C(=O)NCCO)c(I)c(C(=O)NCC(O)CO)c1I` (stereo not given): the “activity change, negative = inhibition” value was -3.15%.
Still for that read-out and setting: the result for `C=CCOc1cc(Cl)ccc1C(=O)NCCN(CC)CC` reads 0.128%; that for `Nc1c2ccccc2nc2ccccc12`, 4.62%; that for `C[C@@]12CCC[C@H]1[C@@H]1CC[C@H]3C[C@@H](O)CC[C@]3(C)[C@H]1CC2`, 2.39%.
Regarding `Cn1cc(S(C)=O)c(=O)c2ccc(F)cc21` (stereo not given), the “activity change, negative = inhibition” value is 0.304%.
